# Data from PubChem BioAssay.
# Assay: JC-1 mitochondrial signal, unstimulated myeloma cells – cell-based, JC-1 fluorescence, RPMI8226, 24 h, 100 nL compound, profiling panel (AID 1169)
# Conditions: JC-1 mitochondrial potential fluorescence, higher = more signal
# Further: test concentration not given here.
row,SMILES,z-score
1,C=CC[C@@H]1C=C[C@H](ON=C(C)CCN2CCCCc3nc(C)c(C)cc32)[C@@H](CO)O1,-0.174
2,C[C@@H](c1ccccc1)N1C(=O)[C@H]2[C@H]3[C@H](O)[C@H](O)CC(=NOC[C@@H](O)COCc4ccco4)[C@H]3CC[C@H]2C1=O,-0.84
3,COc1ccc(O[C@H]2C=C[C@@H](C#Cc3ccccc3)O[C@@H]2CO)cc1,-0.891
4,COC(=O)[C@@H]1CC[C@H](C)[C@@H](c2ccc(Br)cc2)N1C[C@@H](O)CN=[N+]=[N-],0.65
5,CC(C)=CCCC(C)=CCON=C1C[C@@H](O)[C@@H](O)[C@@H]2[C@@H]3C(=O)N(Cc4ccc5c(c4)OCO5)C(=O)[C@@H]3CC[C@@H]12,0.0988

# Assay: JC-1 mitochondrial signal, unstimulated MM1S myeloma – cell-based, JC-1 fluorescence, 24 h, 100 nL compound, profiling panel (AID 1170)
# Conditions: MM1S mitochondrial potential, higher = more signal
row,SMILES,z-score
1,C=CC[C@@H]1C=C[C@H](ON=CC[C@@H]2C=C[C@H](OC(C)=O)[C@@H](COC(C)=O)O2)[C@@H](CO)O1,-0.838
2,C=CC[C@@H]1C=C[C@H](ON=C(C)CCN2CCCc3nc(C)c(C)cc32)[C@@H](CO)O1,-0.455
3,CC(=O)OC[C@H]1O[C@H](CC=NO[C@H](C)c2cn([C@@H]3COC[C@H]3O)nn2)C=C[C@@H]1OC(C)=O,-0.466
4,CC(=O)OC[C@H]1O[C@H](CCON=C(C)CCN2CCCc3nc(C)c(C)cc32)C=C[C@@H]1OC(C)=O,-0.033
5,CO[C@H]1COC(=O)[C@H](CCSC)NC(=O)CC=C[C@@H](C)[C@H](OC)COC(=O)[C@@H](OCc2ccccc2)C=C[C@@H]1C,-0.491
6,CN1CCc2nc(-c3ccccc3)c(-c3ccccc3)cc2C1,-0.201
7,CON=C(C)CCN1CCc2nc(-c3ccccc3)c(-c3ccccc3)cc2C1,0.446
